The list is not random: actives were taken first. Their share in the collection is about 3.1%.
RAD52 inh – inhibitors of human RAD52 DNA annealing; 360,000 tested, 0.46% active; P43351; inhibition, % at 18.7 µM; recombinant RAD52 DNA annealing, FRET fluorescence;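 active means every replicate showing at least 50% inhibition; inconclusive means mean inhibition at least 50% but not in every replicate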
MLL AF4-AF9 inh – MLL-AF4/AF9 protein interaction inhibition; 350,000 tested, 0.47% active; P42568; AlphaScreen, biotin-AF4 peptide binding to FLAG-AF9; inhibition, % at 10 µM;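 active means every replicate reaching a set inhibition limit, whatever the replicate mean, cut at about 25% in these data; inconclusive means mean inhibition reaches that limit but some replicates miss it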;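 further: 0% = plate neutral control median and 100% = total signal loss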
Target sequence (P42568 whole entry, looked up): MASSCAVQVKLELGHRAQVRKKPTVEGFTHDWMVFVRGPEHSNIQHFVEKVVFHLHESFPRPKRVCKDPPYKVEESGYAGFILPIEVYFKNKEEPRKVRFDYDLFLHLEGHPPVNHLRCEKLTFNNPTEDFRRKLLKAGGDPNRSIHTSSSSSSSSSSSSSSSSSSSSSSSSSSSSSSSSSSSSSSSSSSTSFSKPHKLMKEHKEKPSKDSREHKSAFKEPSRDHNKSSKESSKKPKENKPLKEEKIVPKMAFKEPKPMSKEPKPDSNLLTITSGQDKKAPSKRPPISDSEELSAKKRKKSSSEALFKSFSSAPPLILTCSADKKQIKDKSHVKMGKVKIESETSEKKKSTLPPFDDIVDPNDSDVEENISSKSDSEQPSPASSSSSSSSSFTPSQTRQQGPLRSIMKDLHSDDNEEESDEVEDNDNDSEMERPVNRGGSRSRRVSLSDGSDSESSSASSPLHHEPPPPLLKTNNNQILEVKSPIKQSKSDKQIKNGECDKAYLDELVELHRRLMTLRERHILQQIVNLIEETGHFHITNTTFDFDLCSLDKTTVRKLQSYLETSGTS
DENV2 CPE – protects cells from dengue virus 2 cytopathic effect; DENV2-infected cells, cytopathic effect rescue, plate reader; CPE inhibition, % at 9.99 µM; 350,000 tested, 1.7% active; in the data active means CPE inhibition above about 20%, passing the limit was not always enough; inconclusive means no clear call, values can overlap the other calls; tested in BHK-21 cells;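 further: 0% = median of neutral control wells and 100% = median of positive control wells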
RAD54 inh – inhibitors of human RAD54 branch migration; Q92698; RAD54 Holliday junction branch migration, FAM/BHQ fluorescence; inhibition, % at 10.4 µM; 360,000 tested, 0.14% active; AID 602329;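 active means mean normalized replicate activity at least 40 and at least half of replicates scoring 40 or more; inconclusive means only one of the two criteria met; inactive means mean below 40 and under half of replicates reaching 40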;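 further: 0% = median of neutral control wells and 100% = median of positive control wells; inhibitors cause a drop in the FAM fluorescence signal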
dFosB act – enhances mouse delta FosB homodimer DNA binding; P13346; purified delta FosB, TAMRA-CDK5 oligo fluorescence polarization; percent of positive-control signal above neutral wells; activation, % at 25 µM; 340,000 tested, 0.99% active;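 active means mean activation above about 17%, with every replicate also reaching it, limit read from the data, passing the limit was not always enough; inconclusive means only one of the two conditions met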
INS-1E GSIS act – GLuc luminescence reporter in INS-1E cells, primary screen for activators of glucose-dependent secretion of insulin. INS-1E GLuc reporter insulin secretion, 2-3 h. activation, % at 16.6 µM. 370,000 tested, 0.61% active. AID 743287;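 active means lowest replicate activation of at least 40%, so every replicate reaches that level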;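 further: 0% = median of neutral control wells and 100% = median of IBMX positive control wells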
DNA binding – counter-screen for Rad54 inhibitors: DNA binding compounds. AC50, µM (series often up to 35 µM), for the others: at the top dose activity change, negative = DNA binding. 460 tested, 8% active. Acridine orange-DNA displacement, fluorescence polarization, 20 min. shares compounds with RAD54 inh;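 active means signal drop giving an AC50 within twice the top valid tested concentration of each sample, actives reach about 35 µM in these data; inactive means activity opposite to expected, plus the rest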;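 further: polarization loss reports compound binding to salmon sperm DNA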
Numbers without * were called inactive; i = inactive; ? = inconclusive; nt = no result given.

SMILES	RAD52 inh	MLL AF4-AF9 inh	DENV2 CPE	RAD54 inh	dFosB act	INS-1E GSIS act	DNA binding
Cc1ccc(-c2csc3nc4c5ccccc5c(NCCCN(C)C)nn4c(=O)c23)cc1	97*	-2	nt	53*	1	9	-17%
COc1cc2[nH]c3c(=O)n(CCN4CCCCC4)cnc3c2cc1OC	nt	nt	nt	55*	1	nt	-15%
C=CCn1c(SCC(=O)Nc2cc(C)on2)nc2c([nH]c3ccccc32)c1=O	-4	-1	-1	0	0	14	nt
Cc1noc(C)c1S(=O)(=O)N(C)C[C@H]1OCCCC[C@@H](C)Oc2ccc(NS(=O)(=O)c3ccc(Cl)cc3)cc2C(=O)N([C@H](C)CO)C[C@@H]1C	0	-2	-13	0	nt	-1	nt
CCN(CC)CCCNC(=O)c1cc2c(=O)n(C)c3ccccc3c2n1C	18	2	4	72*	-17	-3	-22%
C=CCn1c(C)nnc1SCC(=O)N1c2ccccc2NC(=O)C1(C)C	1	-6	-3	-5	nt	nt	nt
Cn1c2ccc(F)cc2c2ncn(CCCN(CCO)CCO)c(=O)c21	nt	nt	nt	54*	3	nt	-14%
CCCN(C)C[C@@H]1OCc2cnnn2CCCC(=O)N([C@@H](C)CO)C[C@H]1C	12	-2	3	3	nt	-4	nt
O=C(C[C@@H]1CC[C@@H]2[C@H](COC[C@H](O)CN2C(=O)Nc2ccc(F)cc2)O1)NCC1CC1	4	2	0	-2	nt	2	nt
c1cc2c3c(cccc3c1)C(N1CCCCC1)=N2	nt	nt	nt	65*	15	nt	-20%
C[C@H](CO)N1C[C@H](C)[C@@H](CN(C)S(=O)(=O)c2ccc(F)cc2)Oc2c(NS(=O)(=O)c3cccs3)cccc2C1=O	-33	-1	?	nt	nt	16	nt
CCNCCNC(=O)c1c(O)c2cccc3c2n(c1=O)CCC3	nt	nt	nt	?	-5	nt	-9%
C[C@H]1CN([C@@H](C)CO)C(=O)CCCn2nncc2CO[C@H]1CN(C)CC1CC1	-16	1	0	5	nt	6	nt
CCN(CC)CCNC(=O)c1cc2c(-c3ccc(Cl)cc3)nn(C)c2s1	61*	14	0	113*	-66	15	i
O=C(N/N=C/c1ccc[nH]1)c1cc(-c2cccs2)nc2ccccc12	-8	18	1	2	-6	9	nt
C/C=C/c1ccc([C@H]2[C@@H](CO)N(C(=O)CC)[C@@H]2CNC(=O)C2CC2)cc1	-51	-2	15	11	nt	0	nt
CCOC(=O)c1c(C)n(-c2ccc(OC)cc2)c2ccc(O)c(CN(C)C)c12	44	15	?	?	-7	-15	11%
Cc1ccc(-n2cc(CN3CCNC(=O)CC3)c(-c3cccc(C)c3)n2)cc1	-13	7	-4	5	-6	-32	nt
COc1cccc2c1-c1c(O)cccc1C2=O	-29	1	1	?	13	15	-19%
CCN(CC)CCn1c2ccc(F)cc2c2nc(C)sc21	nt	nt	nt	?	4	nt	-5%
CCCCN(CC)CCNC(=O)c1cc2c(=O)n(C)c3ccccc3c2n1C	8	4	-2	56*	-13	0	-16%
CCC(=O)Nc1ccc2c(c1)C(=O)N(C)C[C@H](OC)[C@@H](C)CN(C(=O)CN1CCOCC1)[C@H](C)CO2	nt	nt	nt	nt	nt	8	nt
Cc1ccc(OCC(=O)Nc2sc3c(c2C#N)CC(C)(C)NC3(C)C)cc1	-4	-5	0	nt	-8	5	nt
Oc1ccc(CCNc2c3ccccc3nc3ccccc23)cc1O	106*	19	0	116*	71*	3	25µM*
COc1ccccc1C1=NOC(Cn2c(NCCCO)nc3c2c(=O)n(C)c(=O)n3C)C1 (stereo not drawn)	-12	2	0	?	-4	21	5%
SMILES	RAD52 inh	MLL AF4-AF9 inh	DENV2 CPE	RAD54 inh	dFosB act	INS-1E GSIS act	DNA binding
CN(C)CCNC(=O)c1cc2c(=O)n(C)c3ccccc3c2n1C	42	-3	-8	78*	-12	-3	i
C[C@H](CO)N1C[C@H](C)[C@H](CN(C)S(=O)(=O)c2ccc(Cl)cc2)OCCCC[C@H](C)Oc2ccc(NC(=O)Cc3ccccc3)cc2C1=O	2	1	-5	-8	nt	-7	nt
COC(=O)C[C@@H]1C[C@@H]2c3cc(NS(=O)(=O)c4ccccc4)ccc3O[C@@H]2[C@H](CO)O1	nt	nt	6	6	nt	12	nt
CC1(C)CC(=O)c2cnc(N)nc2C1	nt	nt	nt	5	4	nt	nt
CCCN(CCC)CCCNC(=O)c1cc2c(=O)n(C)c3ccccc3c2n1C	16	-1	5	?	-33	21	-11%
C=CCN1C(=O)C(C)(C)Nc2ccccc21	nt	nt	nt	?	0	nt	-7%
CCOC(=O)c1c(NC(C)=O)sc2c(O)c(CN3CCN(CC)CC3)ccc12	nt	nt	nt	62*	-4	nt	24%
CCN(CC)CCNC(=O)c1cc2c(=O)n(C)c3ccccc3c2n1C	39	-2	-4	61*	-26	14	-12%
COCCCNCCC(CCC(C)C)c1ccc2c(c1)OCO2 (stereo not drawn)	-9	1	19	?	nt	nt	13%
CNC[C@H]1Oc2ccc(NC(=O)Nc3ccc4c(c3)OCO4)cc2C(=O)N([C@@H](C)CO)C[C@H]1C	-3	4	-7	0	nt	4	nt
O=C1C(c2ccc(F)cc2)N(C2CCCCC2)C(=O)CN1C1CCCC1 (stereo not drawn)	nt	nt	nt	?	-10	-2	-12%
CCN1CCN(c2nc(N)c([N+](=O)[O-])c(Nc3cccc(C)c3)n2)CC1	-17	?	3	?	9	8	-8%
COc1ccc(SC[C@H](C)CN2CC[C@H](NC(=O)OCc3ccccc3)CCC2=O)cc1	-7	3	-1	4	1	nt	nt
CS(=O)(=O)c1ccc(Cl)c(NC(=O)Cc2ccsc2)c1	-11	3	-5	-6	0	5	nt
N/C(=N\N=C\c1cccs1)SC1CC(=O)N(c2cccc([N+](=O)[O-])c2)C1=O (stereo not drawn)	0	0	-4	nt	5	2	nt
Cc1nnc2c(N3CCN(CCO)CC3)nc3ccccc3n12	5	4	-3	?	1	2	-18%
CC(N)c1csc(Nc2nncc3ccccc23)n1 (stereo not drawn)	40	4	-11	70*	nt	13	-1%
C[C@@H]1CCCCO[C@@H](CN(C)C(=O)Nc2ccc(C(F)(F)F)cc2)[C@H](C)CN([C@@H](C)CO)C(=O)c2cc(NS(=O)(=O)c3cccs3)ccc2O1	-62	-3	-10	-4	nt	-11	nt
C[C@H]1CN([C@@H](C)CO)C(=O)Cc2cc(NC(=O)NC3CCCCC3)ccc2O[C@@H]1CN(C)S(C)(=O)=O	-2	-1	3	1	nt	11	nt
Cc1cc(C)n(-c2nc(NCCN(C)C)c3c4c(sc3n2)COC(C)(C)C4)n1	29	2	13	?	nt	-7	11%
Cc1ccccc1-c1cnc2c(c1)C(=O)N([C@H](C)CO)C[C@@H](C)[C@H](CN(C)C(=O)CC1CC1)O2	5	-3	16	-1	nt	-17	nt

Screening results deposited in PubChem BioAssay by Broad Institute.
